Screens as filed in PubChem.
An excerpt weighted towards active compounds, which were near 0.99% of everything screened.
BLM inh = Bloom syndrome helicase (human) inhibition; P54132; recombinant BLM DNA unwinding, fluorescence dequenching; Potency, µM (top dose mostly 56.1 µM), hits mostly inhibitors; 0.2% of 350,000 active; further: nearly all actives have a fitted effect of over 35% in size
WRN inhibitor = inhibitors of human WRN helicase | AID 651768 | Q14191 | WRN helicase unwinding, fluorescent forked duplex, kinetic | 0.46% of 360,000 active | Potency, µM (top dose mostly 114 µM), usual class: inhibitors; further: nearly all actives have a fitted effect of over 55% in size
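Fluorescence dequenching readout, ex 525 nm/em 598 nm, kinetic mode: forked duplex DNA (100 nM final) with adjacent fluorophore and quencher unwound by WRN (20 nM final) with 2 mM ATP. Compound preincubation 15 min, room temperature.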
L3MBTL1 block = inhibitors of human L3MBTL1 | Q9Y468 | Potency, µM (top dose mostly 57.1 µM), hits mostly inhibitors | AlphaScreen L3MBTL1–H3K9me1 peptide binding | 0.66% of 230,000 active; further: nearly all actives have a fitted effect of over 60% in size
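L3MBTL1 50 nM + b-AHA-H3(1-15)K9me1 75 nM, 30 min RT; compound added, 30 min RT; streptavidin donor/Ni-chelate acceptor beads 10 ug/mL each final, 30 min RT dark; AlphaScreen read.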
FEN1 inh = inhibitors of human flap endonuclease 1 | Potency, µM (top dose mostly 114 µM), most hits filed as inhibitors | Recombinant FEN1 flap cleavage, fluorescence, 15 min | 0.35% of 390,000 active; further: nearly all actives have a fitted effect of over 65% in size
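Recombinant FEN1 (10 nM) was preincubated with pin-transferred compounds for 15 min at room temperature, then flap DNA substrate (50 nM final) was added. Plates were read at 0 and 15 min, and normalized concentration–response data were fitted to a four-parameter Hill equation.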
RECQ1 inh = RECQ1 (human) helicase inhibition; 0.54% of 240,000 active; P46063; Potency, µM (doses to about 57.3 µM), usual class: inhibitors; RECQ1 DNA unwinding, red fluorescence kinetic read; further: nearly all actives have a fitted effect of over 30% in size
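50 nM RECQ1T1 preincubated 15 min with compound in Tris pH 8.0 buffer with MgCl2, DTT, Tween-20 and 2.5 ug/ml poly(dI-dC); started with 200 nM TAMRA/BHQ-2 forked duplex and 2 mM ATP. Unwinding read as fluorescence (525/598 nm), two reads 2 h apart.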
A number is an active result; n = inactive; u = inconclusive; x = no result given; ! = a repeat was not active; [ ] = dose if it differs, or a comment. The call rests on the fitted dose curve; in most records, active means well fitted curve in the direction sought with a large enough effect; inconclusive means small, poorly fitted or top-dose-only effect, or another doubt; inactive means no such curve, though single readings can be large; an effect the other way counts as inactive or inconclusive.

SMILES	BLM inh	WRN inhibitor	L3MBTL1 block	FEN1 inh	RECQ1 inh
CNC1=C(Cl)C(=O)c2ccncc2C1=O	18µM	x	x	x	n
O=C(N/N=C/c1ccccn1)c1sc2ccccc2c1Cl	n	u	u	u	n
O=C(Cn1cnc([N+](=O)[O-])n1)N/N=C/c1cc(Cl)ccc1O	n	n	18µM	n	n
Cc1ccccc1OCC(O)CN(Cc1ccccc1O)C1CCCCC1 (centres undefined)	n	n	n	n	n
Cn1c(N)c(C(=O)COC(=O)Cc2ccc(Cl)cc2Cl)c(=O)n(C)c1=O	x	n	n	n	x
COC(=O)C[C@H]1CC[C@@H](NC(=O)Nc2ccc3c(c2)OCO3)[C@@H](CO)O1	x	n	x	x	x
COc1cccc(NC(=O)CN(C)C(=O)c2cccnc2Sc2ccc(C)c(C)c2)c1	x	n	n	n	x
COc1ccc(-c2c(-c3ccc(OCC(=O)NN)cc3O)n[nH]c2C(F)(F)F)cc1	12.6µM	n	n	n	n
COc1c(O)c(O)cc2c1oc1c3ccccc3oc(=O)c21	14µM	x	x	x	11µM
CCN(CC)CCn1c2ccccc2c2cnc(N=CN(C)C)c(C#N)c21	n	n	n	35µM	n
C#CCOCCOCCOCCNc1nc(N2CCN(C(=O)CCCCCCCCCCNC(=O)Cn3cc(C[C@@H](C)O)nn3)CC2)nc(N2CCN(C(=O)CCCCCCCCCCNC(=O)[C@H](CCCN=C(N)N)n3cc(C[C@@H](C)CC)nn3)CC2)n1	x	u	u	89µM	x
CCCCc1nc2sc3c(c2c(=O)[nH]1)CC(C)(C)OC3	x	n	x	n	x
O=C(Nc1ccc2nc(-c3cccs3)[nH]c2c1)c1cccs1	n	n	x	n	n
CCOc1ccc(NC(=O)c2ccccc2NC(=O)CN2CCCCCC2)cc1	x	n	n	n	x
CN(CC(=O)NCc1ccccc1Cl)S(=O)(=O)c1cccs1	n	n	x	n	x
O=C(COC(=O)/C=C/c1ccc(OC(F)F)cc1)Nc1ccc2[nH]c(=O)[nH]c2c1	x	n	n	n	x
COc1cccc(/C=C2/Sc3ccc(C(=O)NCCN4CCCCCC4)cc3NC2=O)c1	n	n[11.6 µM]	x	50µM	x
Cc1n[nH]c(C)c1Sc1ccccc1N=Cc1cc(Cl)cc([N+](=O)[O-])c1O	n	50.1µM	x	79.4µM	n
COc1ccc(C2NC(=S)N3C(c4ccc(OC)cc4)NC(=S)N23)cc1 (centres undefined)	n	89µM	x	n	n
FC(F)(F)c1cc(Oc2ccc(Cl)cc2)nc(-c2ccccn2)n1	n	n	n	n	n
CN(C(=O)COC(=O)c1cc(S(=O)(=O)N2CCOCC2)ccc1F)C1CCS(=O)(=O)C1 (centres undefined)	x	n	n	n	x
CCCCCC/C(C)=C1/SC(=S)NC1=O	n	n	n	n	n
Nc1c(Cl)ncnc1N/N=C/c1ccc2ccccc2n1	n	u	u	u	n
CCCCN(C(=O)c1ccccc1Br)C1CCS(=O)(=O)C1 (centres undefined)	x	n	n	n	x
O=C(CCN1CCCC1Cc1ccccc1)c1ccc2c(c1)OCCO2 (centres undefined)	n	56µM	x	n	n
SMILES	BLM inh	WRN inhibitor	L3MBTL1 block	FEN1 inh	RECQ1 inh
O=C(O)c1c(-n2cccc2)sc2c1CCCC2	n	n	n	n	n
Cc1cc(C)cc(NC(=O)C2CCN(S(=O)(=O)c3ccc4c(c3)oc(=O)n4C)CC2)c1	n	x	x	n	x
CCCCCCCCCC(=O)O	x	n	n	n	n
CCN1CCN(Cc2ccc(NC(=O)c3ccc(C)c(/C=C/c4cnc(Nc5cc(N6CCNCC6)nc(C)n5)cn4)c3)cc2C(F)(F)F)CC1	n	20µM!	n	12.6µM	x
O=C(/C=C\c1ccc(O)c(O)c1)O[C@@H](Cc1ccc(O)c(O)c1)C(=O)O	n	x	x	x	n
CCOC(=O)c1ccc(/C=C2/C=C(c3ccccc3)N(c3ccc(Cl)c(C(=O)O)c3)C2=O)cc1	n	50µM	n	n	n
O=C1C=C(Nc2cccc3cccnc23)c2ccccc2C1=O	u	n	u	50.1µM	x
O=C(NCCO)c1ccc2nc(-c3ccco3)c(-c3ccco3)nc2c1	n	11.2µM	x	44.7µM	n
CCn1c(=O)c(C(=O)NNS(=O)(=O)c2ccc(C)cc2)c(O)c2ccccc21	n	n	n	n	n
Cc1cccc(C(=O)NC(NC(=S)Nc2ccc(S(N)(=O)=O)cc2)C(Cl)(Cl)Cl)c1 (centres undefined)	n	n	n	n	n
Cc1ccc2[nH]c3ccccc3c(=O)c2c1	n	n	x	n	x
CSc1nsc(/C=C/Nc2ccc(C(=O)O)cc2)c1C#N	28.2µM	n	n	n	n
O=[N+]([O-])c1cccc2c[nH]nc12	n	x	x	x	28.2µM
CC(=O)Nc1ccc(CN2CCc3c([nH]c4ccccc34)C2c2ccccn2)cc1 (centres undefined)	n	n	n	n	n
O=C(NC(c1ccc(-c2ccccc2)cc1)c1cnccn1)C1CCN(Cc2cccc(C(F)(F)F)c2)CC1 (centres undefined)	x	n	x	x	x
COc1ccc(S(=O)(=O)N2CCOCC2)cc1NC(=O)CC1CCCC1	x	n	n	n	x
Oc1c(Cl)cc(Cl)cc1/C=N/NC(=S)NC1CC2C=CC1C2 (centres undefined)	n	n	32µM	n	n
CCCC(=O)c1cc(O)c(O)cc1O	x	x	x	x	1.12µM
COc1cc(NC(=O)c2csc3c2CCCC3)ncn1	n	n	x	n	n
COC(=O)Cn1c(=NC(=O)c2ccc(OC)cc2)sc2cc(OC)ccc21	n	n	n	n	n
CC(C)C(=O)NC(c1ccccc1)c1cc([N+](=O)[O-])c2cccnc2c1O (centres undefined)	n	u	10µM	n	n
O=C1C(SCCO)=C(SCCO)C(=O)c2ccccc21	8.9µM	79µM	u	u	u
COc1ccc(/C=C/c2cc[n+](C)c3ccccc23)cc1OC	x	x	x	44.7µM	x
